Laboratory results: PubChem BioAssay AID485297 (National Center for Advancing Translational Sciences (NCATS), 2010)
In all, about 320,000 compounds went through this assay and about 9,100 (2.8%) were called active. Roughly 3% stayed inconclusive and do not appear here. What follows is part of a selection rich in actives, with near analogues and random picks from the rest. Where a call stands in place of a potency, no number is given. A number with no mark means an inactive call. The call rests on the fitted dose curve; in most records, active means well fitted activation curve with a large enough effect; inconclusive means small, poorly fitted or top-dose-only effect; inactive means no such curve, though single readings can be large or run the other way.

Assay: qHTS Assay for Rab9 Promoter Activators; further: nearly all actives have a fitted effect of over 60% in size
Conditions: Huh7 Rab9 promoter-luciferase reporter, luminescence, 24 h; series mostly up to 9.22 µM
Source text: NIH Chemical Genomics Center [NCGC] NIH Molecular Libraries Probe Production centers Network [MLPCN] MLPCN Grant: MH089537-01 Assay Submitter (PI): Yiannis A. Ioannou NCGC Assay Overview: Niemann Pick Type C (NPC) is a rare neurodegenerative lipidosis that is characterized by lipid storage in the endosomal/lysosomal system. Treatment modalities for this devastating disease are currently non-existent due to the severe obstacles associated with accessing the central nervous system with proteins or genes (Ioannou, 2000). We have developed a new paradigm, termed "Orphan Receptor Bypass Therapy" (ORByT), to address these disorders. This paradigm posits the existence of endogenous "suppressor" proteins whose expression can dramatically improve LSD pathogenesis. The goal is the identification/discovery of small chemical compounds that can modulate the expression of these proteins and provide a new treatment modality for these devastating disorders. One such protein whose overexpression reverses aspects of the NPC phenotype is Rab9. We have developed and optimized a cell based luciferase reporter assay in 1536 well format for the identification of up-regulators of the Rab9 promoter.
The Rab9 promoter is cloned in front of the luciferase reporter gene, therefore […] promoter activation results in luciferase expression. Frozen stock of the Rab9 promoter transfected Huh7 cells were obtained from the laboratory of Dr. Yiannis Ioannou (The Mount Sinai School of Medicine, New York, NY). Cells were propagated and maintained at NCGC in medium containing RPMI-1640 supplemented with 10% FBS, 2mM L-glutamine, and 50ug/ml penicillin/streptomycin. Cells were harvested in and plated for assays in OP-MEM I reduced-serum medium supplemented with 10% FBS. The Amplite luciferase reporter gene assay kit was purchased from ABD Bioquest and prepared/stored according to manufacturers recommendations. qHTS Assay Setup: 1.Dispensed 5ul of Huh7 cells stably expressing Rab9-luciferase at a density of 1500 cells per well 1536-well plates. 2.Incubate cells at 37C, 5% CO2, and 95% humidity for 2 hours. 3.Transferred 23nl per well of compound in DMSO solution. 4.Incubated at 37C, 5% CO2, and 95% humidity for 24 hours. 5.Dispensed 3ul per well of Amplite reagent(ABD Bioquest) per well. 6.Incubate at ambient for 10 minutes. 7.Read using the luminescence protocol on the ViewLux plate reader (Perkin Elmer).
Potency means the concentration at half of the fitted maximal effect.

SMILES | Potency | activation, negative = inhibition
COc1ccccc1C(=O)NCC(=O)NCCSc1ccc(Br)cc1 | inactive | –
COc1cc(OC)c(NS(=O)(=O)c2cn(C)cn2)cc1Cl | inactive | –
CCCCSc1nnc(-c2ccc(C)cc2)o1 | 1.58 µM (active) | –
Cc1[nH]n(-c2cccc(Cl)c2)c(=O)c1-c1ccc(Cl)cc1 | inactive | –
O=C(NCCc1ccccn1)c1nc(Cn2cc([N+](=O)[O-])cn2)no1 | inactive | –
CSCCC(NC(=O)c1ccccc1)C(=O)N1CCCCCCC1 (stereo not given) | inactive | –
Cc1ccc(Nc2nnc(SC(C)C(=O)NC3CC3)s2)cc1 (stereo not given) | inactive | –
Nc1nonc1-c1noc(-c2ccc(Br)o2)n1 | inactive | –
Cc1cc(Cl)ccc1OCc1nc(-c2ccncc2)no1 | 2.82 µM (active) | –
COCCNc1nc2nonc2nc1N1CCCC1c1nccs1 (stereo not given) | inactive | –
COc1cccc(C2=CC(=O)C[C@H](c3ccc(F)cc3)C2)c1OC | inactive | –
O=C(Nc1cccc(Cl)c1)Nc1nnc(-c2ccccc2)o1 | inactive | –
CCC(=O)c1ccc(OCC(=O)Nc2ccc(N3CCCCC3)cc2)cc1 | inactive | –
O=C(Nc1cccc(NC(=O)c2ccccc2[N+](=O)[O-])c1)c1ccccc1Cl | inactive | –
CCOC(=O)N1CCN(Cc2nc(N)nc(Nc3ccc(C)cc3)n2)CC1 | inactive | –
Cc1cccc(-n2cnc(C(=O)NNC(=S)Nc3ccccc3)c2)n1 | inactive | –
Nc1ncc(-c2cc3ccccc3oc2=O)s1 | 1.12 µM (active) | –
CCCOC(=O)Nc1ccccc1C(N)=O | inactive | –
N#Cc1ccccc1S(=O)(=O)N1CCN(Cc2c(O)ccc3ccccc23)CC1 | inactive | –
O=C(c1cc(-c2ccc(O)cc2)on1)N1CCOCC1 | 1.12 µM (active) | –
CN(Cc1ccccc1)C(=O)CCc1ccccc1 | inactive | –
OC(COc1ccc(F)cc1Cl)CN1CCc2ccccc2C1 (stereo not given) | inactive | –
Brc1ccc(-c2csc(N/N=C/c3cccnc3)n2)cc1 | inactive | –
COc1ccc(-c2n[nH]c(C)c2-c2ccccc2OC)c(O)c1 | inactive | –
O=C(c1cc(COc2ccc(F)c(F)c2)on1)N1CCOCC1 | inactive | –
Cc1cccc(OCCC(=O)Nc2ccccc2C(N)=O)c1 | inactive | –
Cc1cc2nc(SCCN3CCOCC3)[nH]c2cc1C | 3.55 µM (active) | –

SMILES | Potency | activation, negative = inhibition
CN(CC(=O)Nc1cccc(F)c1)C(=O)CC1CCCC1 | inactive | –
O=c1c2ccccc2nc2n1C(CSc1ccc(Cl)cc1)CN2 (stereo not given) | inactive | –
O=C(CN1C(=O)c2ccccc2S1(=O)=O)NC1CCCCC1 | inactive | –
O=C(CN1CCCSc2ccccc21)N1CCN(S(=O)(=O)c2cccc(F)c2)CC1 | inactive | –
CSc1ccccc1C(=O)OCC(=O)N1CCN(C(C)=O)CC1 | inactive | –
Cc1ccc(O)c(NC(=O)c2cc(-c3ccco3)on2)c1 | inactive | –
Brc1ccc2nc(N3CCCC3)sc2c1 | 1.41 µM (active) | –
Cc1ccc(NNC(=O)c2cccs2)cc1Cl | inactive | –
O=C(c1cc(COc2c(F)cccc2F)on1)N1CCSCC1 | 3.16 µM (active) | –
Cc1cccc(-c2noc(CCC(=O)NC3CCCC3)n2)c1 | inactive | –
O=C(NCCCN1CCOCC1)c1cc2c(s1)CCC2 | inactive | –
O=C(Nc1ccccc1F)c1ccc(S(=O)(=O)N2CCCCCC2)cc1 | inactive | –
CC(C)CC(=O)NC(=S)NCc1ccccc1 | inactive | –
Cc1ccoc1C(=O)Nc1cccc(Oc2ccccc2)c1 | 3.98 µM (active) | –
CCc1noc(C)c1C(=O)Nc1nc2ccc(OC)cc2s1 | inactive | –
O=C(Nc1cc(S(=O)(=O)N2CCOCC2)ccc1OCC(F)(F)F)c1ccc(N2CCCC2=O)cc1 | inactive | –
Cc1ccccc1N1CCN(C2CCCN(C(=O)c3cn4c(C)cccc4n3)C2)CC1 (stereo not given) | inactive | –
Cn1c(CCC(=O)OCC(=O)NCc2ccccc2Cl)nc(=O)c2ccccc21 | inactive | –
OC(c1nnc(-c2ccccc2)o1)c1cccs1 (stereo not given) | 4.47 µM (active) | –
COc1cccc(C(=O)N/N=C(\C)c2cccc(NC(=O)c3ccc(F)cc3)c2)c1OC | inactive | –
COc1cccc(C(=O)NCCSc2ccc(Br)cc2)c1 | inactive | –
COc1ccccc1OCC(=O)OCn1c(SC)nnc(C)c1=O | inactive | –
C=C1CCC(N(O)c2cc(C)on2)C(=C)CCC2C1CC2(C)C (stereo not given) | inactive | –
Cc1occc1-c1nnc(SCC(=O)NC2(C#N)CCCC2)n1C | inactive | –
Cc1ccc(Cl)cc1NC(=O)c1ccccn1 | inactive | –
O=C(Nc1ccnc(-c2ccncc2)n1)c1cccs1 | inactive | –
CCN(CC)S(=O)(=O)c1ccc2[nH]c(=O)cc(C(=O)N(C)C3CCS(=O)(=O)C3)c2c1 (stereo not given) | inactive | –

SMILES | Potency | activation, negative = inhibition
c1cnc(Nc2nc(-c3ccc4ccccc4c3)cs2)nc1 | 0.282 µM (active) | –
COc1cc(SC)ccc1C(=O)N(Cc1ccccc1)c1ccccc1 | inactive | –
CCn1c(SCC(=O)Nc2nccs2)nnc1-c1ccncc1 | inactive | –
Cc1ccc(C)c(NC(=O)c2cc(-c3cc(C)cc(C)c3O)n[nH]2)c1 | inactive | –
Cn1c(SCC(=O)Nc2ccc(N3CCOCC3)cc2)nnc1C(F)(F)F | inactive | –
Cc1ccnc(Nc2nc3ccccc3s2)n1 | 1.41 µM (active) | –
O=C(/C=C/NCc1ccc(F)cc1)c1ccccc1 | inactive | –
CCC1(C)CC(=O)NC1=O (stereo not given) | – | 7.83% [at 46.1 µM]
CC1(C)CC(=O)C=C(c2cccc3c2Oc2ccccc2S3)C1 | inactive | –
Cc1cc(NS(=O)(=O)c2ccc(NC(=O)c3cccnc3)cc2)nc(C)n1 | inactive | –
O=C(Nc1ccccc1N1CCCCC1)c1ccc2nccnc2c1 | inactive | –
CCCn1c(N)c(C(=O)CSc2nnc3n2CCCCC3)c(=O)[nH]c1=O | inactive | –
COC(=O)C1CCN(CC(N)=O)CC1 | inactive | –
CC(C)CNC(=S)Nc1ccc(F)cc1 | inactive | –
COc1ccc(C(=O)COC(=O)c2ccc([N+](=O)[O-])s2)cc1OC | inactive | –
CC(=O)c1sc(NC(=O)CCCOc2ccccc2C)nc1C | inactive | –
COc1ccc2nc(SCc3ccccc3)nc(C)c2c1 | 1.41 µM (active) | –
Cc1ccc(NC(=O)CCN2C(=O)c3ccccc3C2=O)cc1C | inactive | –
CCN(c1ccccc1)S(=O)(=O)c1ccc(OCC(=O)N2CCCC2)cc1 | inactive | –
CN(CC(=O)NCc1ccc(Cl)cc1)S(=O)(=O)c1cccs1 | inactive | –
C(=N\n1cnnc1)/c1cccnc1 | inactive | –
CC(=O)NC(=S)Nc1ccc(NC(=O)c2cccnc2)cc1 | inactive | –
CN1CCN(C(=O)c2cnn(-c3ccccc3)c2NC(=O)c2ccc([N+](=O)[O-])cc2)CC1 | inactive | –
O=C(Nc1ccc(O)cc1)c1ccc(NC(=O)c2ccco2)cc1 | inactive | –
CC(C)C(=O)OCC(=O)Nc1ccc2c(c1)CCC2 | inactive | –
O=C(Nc1ccn(Cc2ccccc2)n1)c1cccc(F)c1 | 1.41 µM (active) | –
CN(C)S(=O)(=O)c1ccc2oc(SCC(=O)Nc3ccccc3F)nc2c1 | 1.41 µM (active) | –

SMILES | Potency | activation, negative = inhibition
O=C(COC(=O)CNC(=O)C1CCCCC1)Nc1cccc(F)c1 | inactive | –
COc1ccc(CC(=O)c2ccc(O)cc2O)cc1OC | inactive | –
COc1ccc(C(=O)Cc2cnn(-c3ccccc3)c2)c(O)c1 | 3.16 µM (active) | –
NC(=O)c1cc2ccccc2o/c1=N/NC(=O)c1cccc(F)c1 | inactive | –
Cc1cccc(C)c1OC(=O)CSc1nnc(-c2ccccc2)o1 | inactive | –
COc1ccccc1/C=C/C(=O)OCC(=O)NC1CCCCCC1 | inactive | –
CC(C)Oc1ccc(C(=O)NCC(=O)Nc2ccc3c(c2)CCC3)cc1 | inactive | –
CC(=O)NCc1ccc(-c2csc(NC(=O)CCCc3nc4ccccc4c(=O)[nH]3)n2)cc1 | inactive | –
O=C(c1cc(-c2ccccc2O)on1)N1CCCC1 | 3.98 µM (active) | –
O=C(NCCc1cccc(F)c1)C1CCCN(c2nc3ccccc3s2)C1 (stereo not given) | inactive | –
Cc1nnc(C)n1/N=C/c1ccc(C(C)C)cc1 | inactive | –
COc1ccc(C(=O)Nc2cccc(S(C)(=O)=O)c2)cc1 | inactive | –
O=C(c1ccccc1)N1CCN(C(=O)N2CCCCC2)CC1 | inactive | –
CCc1sc(C(=O)N2CCN(CC(=O)Nc3cccc(F)c3)CC2)cc1C | inactive | –
CC(C)N(C(=O)CN1CCN(S(=O)(=O)c2ccc(Br)s2)CC1)C(C)C | inactive | –
CC(C)C[C@H](NC(=O)[C@H](O)[C@H](N)Cc1ccccc1)C(=O)O | – | -1.46% [at 46.1 µM]
CC1CCN(c2c(NCc3ccc(C(=O)NCc4ccccc4)cc3)c(=O)c2=O)CC1 | inactive | –
COc1ccc(-c2csc3nc(-c4ccccc4F)oc(=O)c23)cc1OC | inactive | –
Cc1nn(Cc2ccccc2)c(C)c1CNC(=O)c1ccc(F)c(S(=O)(=O)N2CCOCC2)c1 | inactive | –
CC(=O)c1cc(C#N)c(SCC(=O)C(C)(C)C)nc1C | 2.51 µM (active) | –
Cc1cccc(C)c1NC(=O)COC(=O)c1c(C)nn(-c2ccccc2)c1C | inactive | –
Nc1ccc(-c2sc(N)nc2-c2ccccc2)cc1 | inactive | –
Cc1[nH]c2ccccc2c1SCC(=O)Nc1nccs1 | 4.47 µM (active) | –
COc1ccc(-c2nc3ccccc3c(=O)n2CCc2ccc(O)cc2)cc1 | inactive | –
